Screening results as filed in PubChem BioAssay.
Rows were chosen to be rich in hits. Some 1.8% of all compounds tested hit in one or more screens of this group.
Akt phos inh = blocks phosphorylation of Akt; Neuro2A IGF-stimulated pAkt S473 HTRF, 20 min; stronger effect = lower value; activity change, % for hits at 50 µM; 360,000 tested, 0.32% active; in the data active = activity change below about -80%; inconclusive = mostly about -51% to -80%; also: % is scaled to controls: 0 for no effect and ±100 for the full control effect
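Single-point screen (50 µM final compound) in Neuro2A cells stimulated 20 min with 6 nM IGF at 37 deg C. After lysis, Ser473-phosphorylated Akt read by HTRF (ex 330 nm, em 615/665 nm) as the 665/615 ratio.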
MmCpn inh = inhibitors of Methanococcus maripaludis chaperonin TRiC (MmCpn) | purified Mm-Cpn ATPase, ADP Transcreener TR-FRET | Potency, µM (series often up to 76.9 µM), for the others: top-dose activity, negative = inhibition, actives largely listed as inhibitors | 330,000 tested, 0.031% active | AID 504842; also: potency is read from the fitted curve at half-maximal effect; % is scaled to controls: 0 for no effect and ±100 for the full control effect; nearly all actives have a fitted effect of over 80% in size
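Eu-cryptate anti-ADP/ADP-d2 competition gives a ratio inversely related to ADP. Enzyme at 25 nM was pre-exposed to compound for 10 min, then given 10 uM ATP for 30 min, 37°C throughout.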
A-T KAP1 phos = potential ataxia-telangiectasia treatment | AID 485349 | Potency, µM (doses to about 57.5 µM), inactives show at the highest dose activation, actives largely listed as activators | F2112 A-T fibroblasts, KAP-1 phosphorylation AlphaLISA; neocarzinostatin DNA damage 30 min before lysis | 320,000 tested, 0.19% active; also: potency is read from the fitted curve at half-maximal effect; % of control where 0% means no effect; nearly all actives have a fitted effect of over 45% in size
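hTERT-immortalized A-T patient fibroblasts (F2112), 500 cells/well in OPTI-MEM, 1% FBS, got compounds for 60 min, then NCS for 30 min at 37C. Lysates were then assayed for phospho-KAP-1 by AlphaLISA (anti-pKAP1 donor, anti-KAP1 acceptor beads), 6 hr at 25C.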
CCT chaperon mod = changes cytosolic chaperonin activity | purified chaperonin ATPase assay, HTRF ADP detection, 30 min | activity change, % (no concentration beside the values), hits read low | 360,000 tested, 0.3% active; in the data active = activity change below about -30%; also: % is scaled to controls: 0 for no effect and ±100 for the full control effect
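First, chaperonin was dispensed at 40 nM or 20 nM final depending on batch activity. Next, compounds were pinned at 76 uM and ATP added at 10 uM. After 30 min at 37 °C, ADP detection reagents ran 30 min at ambient temperature.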
BRCA1 expr act = increases BRCA1 expression. MCF7-BRCA1-FFLuc reporter, luminescence, 48 h; response scale: scaled: vehicle 0%, 10 µM genistein 100%. Potency, µM (doses to about 46.1 µM), inactives show at the highest dose activation, most hits filed as activators. 380,000 tested, 1.1% active; also: potency is read from the fitted curve at half-maximal effect; nearly all actives have a fitted effect of over 80% in size
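48 h compound treatment of MCF7-BRCA1-FFLuc cells (phenol-red free MEM, 37 °C), then 15 min with luciferase substrate and luminescence imaging.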
* hit, by the source's call; i = inactive; ? = inconclusive; nt = not tested or not shown. Unless noted, calls follow the shape of the dose curve; as a rule, active = well fitted curve in the direction sought with a large enough effect; inconclusive = small, poorly fitted or top-dose-only effect, or another doubt; inactive = no such curve, though single readings can be large; an effect the other way counts as inactive or inconclusive.

SMILES	Akt phos inh	MmCpn inh	A-T KAP1 phos	CCT chaperon mod	BRCA1 expr act
Cc1cc(NC(=O)CCC(=O)N(CC(=O)NC2CCCC2)c2ccc(Cl)c(Cl)c2)no1	i	?	11%	-4	-14%
CC(=O)c1ccc(NC(=O)CSc2nc(=O)n(Cc3ccccn3)c3c2CCC3)cc1	nt	nt	nt	nt	0%
COc1ccc(C2C3=C(CC(C)(C)CC3=O)Nc3c2c(=O)[nH]c(=O)n3Cc2ccccc2)cc1 (stereo not given)	-102%*	0%	-2%	0	-13%
Cc1c(NC(=O)c2cnn3c(C(F)(F)F)cc(-c4ccco4)nc23)c(=O)n(-c2ccccc2)n1C	i	0%	16µM*	-3	-26%
O=[N+]([O-])c1cccc(-c2nnc(-c3ccc4c(c3)OCO4)o2)c1	i	-1%	1%	-3	2.5µM*
Brc1ccc(-c2nc3ccccc3s2)s1	nt	40µM*	9%	0	71%
Cc1cnc(C(=O)Nc2ccccc2F)cn1	i	1%	nt	0	5µM*
COc1ccc(/C=N/NC(=O)c2cc(-c3ccccc3OC)nc3ccccc23)cc1COC(C)=O	i	-5%	-4%	-2	4%
COc1ccc([C@@H]2OC2(C(N)=O)C(N)=O)cc1	i	-2%	-3%	-2	-6%
O=C(c1cc(-c2cccc(Cl)c2)on1)N1CCCCCC1	i	-1%	1%	-1	13µM*
Fc1cccc(Cl)c1CNC(c1ccccc1)c1ccccc1	i	2%	32µM*	-4	0%
COC(=O)c1c(-c2cc(OC)cc(OC)c2)sc2ccc(OC)cc12	i	35µM*	7%	1	16%
O=C(Nc1cccc(-c2ccc(N3CCOCC3)nn2)c1)c1ccccc1Cl	i	-2%	-1%	-1	2.5µM*
O=C(O)Cc1ccc(C(=O)c2ccc(Cl)cc2Cl)s1	i	0%	6%	-2	49%
CC(=O)Nc1ccc(C(=O)OCc2ccccc2Br)cc1	i	1%	-1%	1	62%
CCN(CCC#N)c1ccc(/C=C/c2ccnc3ccccc23)cc1	nt	nt	nt	nt	-52%
S=C(Nc1ccc2c(c1)OCO2)N1CCN(Cc2ccco2)CC1	i	-8%	-2%	-3	3.5µM*
Cc1ccc(-c2cc(-c3ccc4c(c3)NC(=O)CO4)nc3c2COc2ccc(C)cc2-3)cc1	nt	nt	nt	nt	7%
O=[N+]([O-])c1cccc(-c2nnc(-c3ccccc3)o2)c1	i	0%	-4%	-2	72%
CN(C)c1ccc(/C=C/c2ccnc3ccccc23)cc1	nt	nt	nt	nt	49%
CCN(CC)c1ccc(/C=N/N2CCOCC2)c(O)c1	i	-2%	-7%	2	6.3µM*
CCCCCNC(=O)CCn1c(=O)oc2ccccc21	i	-1%	0%	-1	1%
Cc1oc2cc3c(C(=O)N4CCCCC4)c(C)oc3cc2c1C(=O)N1CCCCC1	i	1%	5%	-4	3.2µM*
Cc1ccc(CNC(=O)Nc2ccccc2)cc1	i	?	3%	0	3.5µM*
CCN(CC)c1nc(C)nc2c1cnn2CCc1ccccc1	i	0%	3%	2	8.9µM*
SMILES	Akt phos inh	MmCpn inh	A-T KAP1 phos	CCT chaperon mod	BRCA1 expr act
Cc1ccc(NC(=O)c2ccc(S(=O)(=O)N3CCOCC3)cc2)c(C)c1	i	-1%	1%	1	-3%
CCCCCOc1ccc(NS(C)(=O)=O)cc1	i	-1%	-1%	-2	11µM*
O=C(c1cnn2c1NC(=C1CC1)C=C2C(F)F)N1CCc2ccccc21	nt	nt	nt	nt	-43%
CCOC(=O)c1cnc(-c2ccccc2)nc1N(C)C	nt	-2%	5%	1	-49%
O=C(O)c1cc(N/N=C/c2ccc3c(c2)OCO3)ccc1Cl	i	-1%	0%	0	-71%
Cc1noc(C)c1NC(=O)Nc1ccc2c(c1)C(=O)N([C@H](C)CO)C[C@H](C)[C@@H](CN(C)C(=O)NC1CCCCC1)O2	i	0%	8%	-5	32%
O=c1[nH]/c(=C/c2ccc3c(c2)OCO3)c(=O)[nH]/c1=C\c1ccc2c(c1)OCO2	nt	nt	nt	nt	1%
CC(C)OC(=O)CSc1nnc(CNc2nc(-c3ccccc3)cs2)n1C	-103%*	-1%	7%	0	-2%
CC1CCN(C(=S)NC(=O)c2ccccc2)CC1	-111%*	-1%	-2%	-2	0%
